Experimental data from PMC7862700, “An all-to-all approach to the identification of sequence-specific readers for epigenetic DNA modifications on cytosine”.

Tests used:
Experiment in all cases: DAPPL (digital affinity profiling via proximity ligation, sequencing); 10 mM Tris-HCl pH 7.5, 50 mM NaCl, 1 mM DTT, 4% glycerol, room temperature, 30 min; GST-TFs on glutathione beads, 16-mer random dsDNA library, 0.1% formaldehyde crosslink after washing; high values mean tight binding
FEV = target: T1, FEV (Homo sapiens, UniProt Q99581 1-238); settings: protein: recombinant; tags: N-terminal GST; dsDNA, one strand shown
T1 sequence: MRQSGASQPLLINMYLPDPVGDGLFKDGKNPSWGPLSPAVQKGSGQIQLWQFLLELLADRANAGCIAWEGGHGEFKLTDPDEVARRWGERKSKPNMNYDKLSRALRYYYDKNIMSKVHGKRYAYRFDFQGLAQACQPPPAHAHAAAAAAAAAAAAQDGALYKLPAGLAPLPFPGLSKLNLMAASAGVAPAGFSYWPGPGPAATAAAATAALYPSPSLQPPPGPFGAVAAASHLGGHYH
Procedure, shortened: (§1)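 In yeast, human transcription factors were expressed with a GST fusion, then pulled down on glutathione beads and given DNA barcodes. Pooled with a tag-only sample, they were exposed to 200 nmole of a 16-mer random double-stranded DNA library (Tris/NaCl/DTT/glycerol buffer, room temperature, 30 min), washed, crosslinked with 0.1% formaldehyde, proximity-ligated using BsaI/T4 ligase for 1 h at 37 °C, PCR-amplified and read on an Illumina NextSeq500. Each hexamer's frequency of reads for a factor, divided by the matching frequency for the tag-only sample, gives the binding signal.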

ETV5 = ETV5 (Homo sapiens, UniProt P41161 1-510); settings: protein: recombinant; tags: N-terminal GST; dsDNA, one strand shown
Procedure, shortened: as §1

HSF1 = HSF1 (Homo sapiens, UniProt Q00613 1-529); settings: protein: recombinant; tags: N-terminal GST; chain copies: 3; dsDNA, one strand shown
Procedure, shortened: as §1

SPIC = target: T2, SPIC (Homo sapiens, UniProt Q8N5J4 1-248); settings: protein: recombinant; tags: N-terminal GST; dsDNA, one strand shown
T2 sequence: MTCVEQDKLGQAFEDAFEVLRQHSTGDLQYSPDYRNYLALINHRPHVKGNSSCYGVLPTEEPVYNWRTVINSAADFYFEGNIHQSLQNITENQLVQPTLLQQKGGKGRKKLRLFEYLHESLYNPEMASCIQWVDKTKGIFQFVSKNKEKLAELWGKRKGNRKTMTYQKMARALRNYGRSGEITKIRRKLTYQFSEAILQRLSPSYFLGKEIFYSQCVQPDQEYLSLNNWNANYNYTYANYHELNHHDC
Procedure, shortened: as §1

ELF4 = ELF4 (Homo sapiens, UniProt Q99607 1-663); settings: protein: recombinant; tags: N-terminal GST; dsDNA, one strand shown
Procedure, shortened: as §1

ELK4 = target: T3, ELK4 (Homo sapiens, UniProt P28324-2 1-405); settings: protein: recombinant; tags: N-terminal GST; dsDNA, one strand shown
T3 sequence: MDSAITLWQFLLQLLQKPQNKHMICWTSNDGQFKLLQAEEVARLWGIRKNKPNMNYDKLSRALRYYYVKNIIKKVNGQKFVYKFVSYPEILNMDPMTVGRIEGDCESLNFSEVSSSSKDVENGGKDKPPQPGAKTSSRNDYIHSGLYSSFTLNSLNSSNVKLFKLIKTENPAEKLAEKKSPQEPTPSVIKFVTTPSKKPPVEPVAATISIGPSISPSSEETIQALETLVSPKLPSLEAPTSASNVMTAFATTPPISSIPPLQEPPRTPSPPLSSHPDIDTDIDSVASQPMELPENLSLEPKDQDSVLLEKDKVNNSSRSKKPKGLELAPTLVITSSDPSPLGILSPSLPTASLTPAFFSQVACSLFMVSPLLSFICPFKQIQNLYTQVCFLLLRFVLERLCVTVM
Procedure, shortened: as §1

ETV2 = target: T4, ETV2 (Homo sapiens, UniProt O00321 1-342); settings: protein: recombinant; tags: N-terminal GST; dsDNA, one strand shown
T4 sequence: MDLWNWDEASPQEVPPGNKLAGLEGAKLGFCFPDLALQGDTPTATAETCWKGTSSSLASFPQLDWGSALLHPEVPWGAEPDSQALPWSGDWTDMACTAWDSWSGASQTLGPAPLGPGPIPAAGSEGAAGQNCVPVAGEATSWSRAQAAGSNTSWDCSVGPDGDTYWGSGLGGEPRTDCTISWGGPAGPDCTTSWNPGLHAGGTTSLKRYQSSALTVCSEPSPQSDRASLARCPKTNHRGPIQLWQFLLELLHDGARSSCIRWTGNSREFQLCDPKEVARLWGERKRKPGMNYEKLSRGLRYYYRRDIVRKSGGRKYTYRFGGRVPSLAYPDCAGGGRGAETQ
Procedure, shortened: as §1

ELF3 = target: T5, ELF3 (Homo sapiens, UniProt P78545 1-371); settings: protein: recombinant; tags: N-terminal GST; dsDNA, one strand shown
T5 sequence: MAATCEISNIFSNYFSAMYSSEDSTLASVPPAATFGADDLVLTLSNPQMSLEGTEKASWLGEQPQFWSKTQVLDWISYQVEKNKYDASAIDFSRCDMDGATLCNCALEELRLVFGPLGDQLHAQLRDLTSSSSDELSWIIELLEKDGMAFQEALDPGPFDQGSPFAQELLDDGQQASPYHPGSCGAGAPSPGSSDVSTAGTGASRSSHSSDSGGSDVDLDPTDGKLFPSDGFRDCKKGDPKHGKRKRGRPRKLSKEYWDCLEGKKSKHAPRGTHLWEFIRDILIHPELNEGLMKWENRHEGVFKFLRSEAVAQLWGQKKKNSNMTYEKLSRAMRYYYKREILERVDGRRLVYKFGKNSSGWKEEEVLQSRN
Procedure, shortened: as §1

CRX = CRX (Homo sapiens, UniProt O43186 1-299); settings: protein: recombinant; tags: N-terminal GST; dsDNA, one strand shown
Procedure, shortened: as §1

ETV1 = ETV1 (Homo sapiens, UniProt P50549 1-477); settings: protein: recombinant; tags: N-terminal GST; dsDNA, one strand shown
Procedure, shortened: as §1

ERF = target: T6, ERF (Homo sapiens, UniProt P50548 1-548); settings: protein: recombinant; tags: N-terminal GST; dsDNA, one strand shown
T6 sequence: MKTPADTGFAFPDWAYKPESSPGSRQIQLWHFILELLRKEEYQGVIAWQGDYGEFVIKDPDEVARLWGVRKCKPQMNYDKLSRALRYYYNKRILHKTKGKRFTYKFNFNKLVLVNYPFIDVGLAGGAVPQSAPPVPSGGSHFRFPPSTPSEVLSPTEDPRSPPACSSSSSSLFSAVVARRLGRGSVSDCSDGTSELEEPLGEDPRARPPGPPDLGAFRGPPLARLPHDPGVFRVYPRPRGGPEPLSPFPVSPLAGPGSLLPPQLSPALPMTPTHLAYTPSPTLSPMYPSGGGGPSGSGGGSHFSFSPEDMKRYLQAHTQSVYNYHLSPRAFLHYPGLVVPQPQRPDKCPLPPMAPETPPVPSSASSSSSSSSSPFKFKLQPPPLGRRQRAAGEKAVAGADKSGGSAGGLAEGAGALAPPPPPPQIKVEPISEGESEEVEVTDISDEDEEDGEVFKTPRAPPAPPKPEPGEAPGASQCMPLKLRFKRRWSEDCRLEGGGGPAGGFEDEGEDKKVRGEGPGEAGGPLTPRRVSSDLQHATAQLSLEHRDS
Procedure, shortened: as §1

ETV3L = target: T7, ETV3L (Homo sapiens, UniProt Q6ZN32 1-361); settings: protein: recombinant; tags: N-terminal GST; dsDNA, one strand shown
T7 sequence: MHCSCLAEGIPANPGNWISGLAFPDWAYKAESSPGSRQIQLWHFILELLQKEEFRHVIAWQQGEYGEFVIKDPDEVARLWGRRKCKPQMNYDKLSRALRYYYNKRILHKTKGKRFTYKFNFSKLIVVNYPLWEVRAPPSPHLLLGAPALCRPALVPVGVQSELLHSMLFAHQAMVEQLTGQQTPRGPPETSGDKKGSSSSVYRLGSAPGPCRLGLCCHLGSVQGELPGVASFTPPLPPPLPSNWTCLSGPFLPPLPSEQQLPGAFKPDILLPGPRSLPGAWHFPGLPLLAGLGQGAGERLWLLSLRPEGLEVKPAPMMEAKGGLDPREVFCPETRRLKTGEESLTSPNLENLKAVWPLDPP
Procedure, shortened: as §1

ETS2 = target: T8, ETS2 (Homo sapiens, UniProt P15036 1-469); settings: protein: recombinant; tags: N-terminal GST; dsDNA, one strand shown
T8 sequence: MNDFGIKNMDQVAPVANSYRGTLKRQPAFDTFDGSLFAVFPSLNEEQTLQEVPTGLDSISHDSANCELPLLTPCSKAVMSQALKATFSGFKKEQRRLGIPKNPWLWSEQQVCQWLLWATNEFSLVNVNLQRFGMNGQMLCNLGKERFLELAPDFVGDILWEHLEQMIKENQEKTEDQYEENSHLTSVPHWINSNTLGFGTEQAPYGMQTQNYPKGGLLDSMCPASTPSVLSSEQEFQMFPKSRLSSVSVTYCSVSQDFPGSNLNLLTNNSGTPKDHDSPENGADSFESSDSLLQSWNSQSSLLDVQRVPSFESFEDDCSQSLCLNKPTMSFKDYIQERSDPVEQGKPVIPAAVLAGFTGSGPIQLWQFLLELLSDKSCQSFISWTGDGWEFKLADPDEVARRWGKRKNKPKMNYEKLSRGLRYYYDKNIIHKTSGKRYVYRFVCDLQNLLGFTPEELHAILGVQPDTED
Procedure, shortened: as §1

SPDEF = target: T9, SPDEF (Homo sapiens, UniProt O95238 1-335); settings: protein: recombinant; tags: N-terminal GST; dsDNA, one strand shown
T9 sequence: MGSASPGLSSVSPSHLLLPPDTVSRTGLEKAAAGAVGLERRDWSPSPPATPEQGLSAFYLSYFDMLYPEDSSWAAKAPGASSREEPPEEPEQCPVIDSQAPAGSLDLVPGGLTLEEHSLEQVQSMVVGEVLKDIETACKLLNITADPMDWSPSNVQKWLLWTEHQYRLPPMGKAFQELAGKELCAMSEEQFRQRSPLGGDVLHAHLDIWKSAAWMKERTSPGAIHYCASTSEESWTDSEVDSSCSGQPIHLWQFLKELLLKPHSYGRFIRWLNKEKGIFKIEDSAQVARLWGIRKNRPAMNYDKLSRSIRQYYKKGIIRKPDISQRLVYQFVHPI
Procedure, shortened: as §1

ETV7 = target: T10, ETV7 (Homo sapiens, UniProt Q9Y603 1-341); settings: protein: recombinant; tags: N-terminal GST; dsDNA, one strand shown
T10 sequence: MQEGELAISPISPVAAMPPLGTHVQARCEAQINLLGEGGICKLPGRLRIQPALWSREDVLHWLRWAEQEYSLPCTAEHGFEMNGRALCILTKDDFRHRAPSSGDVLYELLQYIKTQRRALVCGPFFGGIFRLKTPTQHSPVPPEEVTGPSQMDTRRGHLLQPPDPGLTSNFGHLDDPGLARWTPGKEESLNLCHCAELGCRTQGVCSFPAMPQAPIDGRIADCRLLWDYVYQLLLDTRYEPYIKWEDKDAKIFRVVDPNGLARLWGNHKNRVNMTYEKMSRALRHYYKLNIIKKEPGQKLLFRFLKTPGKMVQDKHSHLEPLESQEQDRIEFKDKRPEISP
Procedure, shortened: as §1

ELF5 = target: T11, ELF5 (Homo sapiens, UniProt Q9UKW6-2 1-255); settings: protein: recombinant; tags: N-terminal GST; dsDNA, one strand shown
T11 sequence: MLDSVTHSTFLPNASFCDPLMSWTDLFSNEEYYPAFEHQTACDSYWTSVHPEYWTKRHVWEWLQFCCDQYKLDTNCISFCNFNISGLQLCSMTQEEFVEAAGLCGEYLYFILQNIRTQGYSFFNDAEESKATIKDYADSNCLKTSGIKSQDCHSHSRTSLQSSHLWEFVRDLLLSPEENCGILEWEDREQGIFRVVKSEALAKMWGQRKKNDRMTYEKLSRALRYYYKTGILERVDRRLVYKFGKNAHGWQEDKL
Procedure, shortened: as §1

ETV3 = target: T12, ETV3 (Homo sapiens, UniProt P41162-2 1-143); settings: protein: recombinant; tags: N-terminal GST; dsDNA, one strand shown
T12 sequence: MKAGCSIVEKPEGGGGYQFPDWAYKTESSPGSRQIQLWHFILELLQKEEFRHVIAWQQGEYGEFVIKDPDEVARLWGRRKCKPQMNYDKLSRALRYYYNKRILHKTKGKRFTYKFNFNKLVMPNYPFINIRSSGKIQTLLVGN
Procedure, shortened: as §1

ETV6 = ETV6 (Homo sapiens, UniProt P41212 1-452); settings: protein: recombinant; tags: N-terminal GST; dsDNA, one strand shown
Procedure, shortened: as §1

Sequence of ELF4 (Q99607 whole entry): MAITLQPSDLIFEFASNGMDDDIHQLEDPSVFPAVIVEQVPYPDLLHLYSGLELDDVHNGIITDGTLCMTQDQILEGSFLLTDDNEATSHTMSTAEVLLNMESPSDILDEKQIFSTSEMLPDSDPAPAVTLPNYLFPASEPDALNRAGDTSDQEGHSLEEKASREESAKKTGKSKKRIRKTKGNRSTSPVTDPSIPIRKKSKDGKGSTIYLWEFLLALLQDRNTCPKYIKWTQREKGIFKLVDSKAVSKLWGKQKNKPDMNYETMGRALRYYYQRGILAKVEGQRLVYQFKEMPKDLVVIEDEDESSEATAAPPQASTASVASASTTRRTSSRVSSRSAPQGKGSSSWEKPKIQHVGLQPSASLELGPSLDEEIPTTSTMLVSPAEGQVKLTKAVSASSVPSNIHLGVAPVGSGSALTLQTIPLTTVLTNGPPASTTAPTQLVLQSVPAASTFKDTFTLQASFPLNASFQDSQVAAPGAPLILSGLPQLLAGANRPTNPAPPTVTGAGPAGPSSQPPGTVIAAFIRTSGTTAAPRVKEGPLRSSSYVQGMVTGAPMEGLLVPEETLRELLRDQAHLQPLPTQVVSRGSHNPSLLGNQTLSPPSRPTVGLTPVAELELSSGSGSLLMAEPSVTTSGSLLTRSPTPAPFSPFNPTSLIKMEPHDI
Sequence of ETV5 (P41161 whole entry): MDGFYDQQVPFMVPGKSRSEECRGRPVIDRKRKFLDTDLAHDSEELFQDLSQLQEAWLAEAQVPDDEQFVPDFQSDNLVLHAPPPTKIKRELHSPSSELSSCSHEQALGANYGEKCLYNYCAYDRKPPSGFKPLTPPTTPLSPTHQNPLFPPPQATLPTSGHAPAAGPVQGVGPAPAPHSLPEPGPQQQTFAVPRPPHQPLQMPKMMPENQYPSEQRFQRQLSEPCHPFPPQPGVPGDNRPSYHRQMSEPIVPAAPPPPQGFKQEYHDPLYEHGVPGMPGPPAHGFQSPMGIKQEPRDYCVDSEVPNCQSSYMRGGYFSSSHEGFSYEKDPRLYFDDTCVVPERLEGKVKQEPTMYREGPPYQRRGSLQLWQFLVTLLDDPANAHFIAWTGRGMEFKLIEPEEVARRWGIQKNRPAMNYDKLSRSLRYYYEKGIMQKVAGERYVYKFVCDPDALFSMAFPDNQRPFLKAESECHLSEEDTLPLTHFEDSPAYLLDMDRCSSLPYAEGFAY
Sequence of ETV6 (P41212 whole entry): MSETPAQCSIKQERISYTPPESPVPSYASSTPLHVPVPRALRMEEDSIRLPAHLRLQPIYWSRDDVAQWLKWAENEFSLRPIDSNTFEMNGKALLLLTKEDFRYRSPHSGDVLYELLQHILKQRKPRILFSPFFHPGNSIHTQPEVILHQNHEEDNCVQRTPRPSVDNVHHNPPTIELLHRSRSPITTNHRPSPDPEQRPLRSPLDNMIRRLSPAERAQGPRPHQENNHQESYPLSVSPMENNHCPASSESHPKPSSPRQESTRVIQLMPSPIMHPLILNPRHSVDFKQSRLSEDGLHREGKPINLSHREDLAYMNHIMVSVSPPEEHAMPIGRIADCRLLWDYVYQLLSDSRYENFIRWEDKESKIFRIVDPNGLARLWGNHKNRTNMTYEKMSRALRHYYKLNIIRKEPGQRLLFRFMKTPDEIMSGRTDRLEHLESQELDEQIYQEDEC
Sequence of ETV1 (P50549 whole entry): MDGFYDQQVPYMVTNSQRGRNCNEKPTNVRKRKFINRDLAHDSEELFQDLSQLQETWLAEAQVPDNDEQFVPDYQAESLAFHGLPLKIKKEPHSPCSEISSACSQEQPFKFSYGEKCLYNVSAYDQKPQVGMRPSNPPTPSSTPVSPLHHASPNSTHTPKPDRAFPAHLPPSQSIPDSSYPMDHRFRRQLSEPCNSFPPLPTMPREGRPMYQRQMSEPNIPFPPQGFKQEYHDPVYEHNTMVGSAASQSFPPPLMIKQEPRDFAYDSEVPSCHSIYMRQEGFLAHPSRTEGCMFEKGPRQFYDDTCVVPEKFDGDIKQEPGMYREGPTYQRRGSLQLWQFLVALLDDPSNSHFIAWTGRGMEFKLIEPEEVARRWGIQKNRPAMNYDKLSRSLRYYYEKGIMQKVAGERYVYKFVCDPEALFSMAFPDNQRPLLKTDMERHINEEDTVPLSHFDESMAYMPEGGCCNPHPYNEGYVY
Sequence of CRX (O43186 whole entry): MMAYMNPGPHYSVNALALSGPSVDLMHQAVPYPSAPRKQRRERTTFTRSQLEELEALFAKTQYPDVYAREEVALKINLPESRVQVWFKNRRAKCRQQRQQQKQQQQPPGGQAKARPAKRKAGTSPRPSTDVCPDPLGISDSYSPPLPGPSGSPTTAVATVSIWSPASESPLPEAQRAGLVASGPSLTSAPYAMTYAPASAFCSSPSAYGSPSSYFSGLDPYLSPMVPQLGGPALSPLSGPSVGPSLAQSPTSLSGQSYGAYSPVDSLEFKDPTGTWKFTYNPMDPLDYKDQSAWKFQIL
Sequence of HSF1 (Q00613 whole entry): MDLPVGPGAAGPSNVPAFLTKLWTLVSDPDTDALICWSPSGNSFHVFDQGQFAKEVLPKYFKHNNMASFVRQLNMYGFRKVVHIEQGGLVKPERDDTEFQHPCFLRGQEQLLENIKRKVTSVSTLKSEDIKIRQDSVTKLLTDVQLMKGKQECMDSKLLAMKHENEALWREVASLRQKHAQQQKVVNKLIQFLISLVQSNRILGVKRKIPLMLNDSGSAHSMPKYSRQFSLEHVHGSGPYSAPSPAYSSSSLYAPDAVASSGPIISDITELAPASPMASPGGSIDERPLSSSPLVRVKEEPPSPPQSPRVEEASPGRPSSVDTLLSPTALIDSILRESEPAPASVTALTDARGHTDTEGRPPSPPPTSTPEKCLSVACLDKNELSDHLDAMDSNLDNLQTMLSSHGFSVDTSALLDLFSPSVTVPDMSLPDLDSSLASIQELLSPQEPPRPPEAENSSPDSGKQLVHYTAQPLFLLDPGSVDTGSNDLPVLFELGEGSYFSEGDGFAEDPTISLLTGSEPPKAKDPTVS

In the case of CCGATC, the binding signal (FEV) is reported as 1.24 fold enrichment (6-mer frequency, TF over GST control), the binding signal (ETV5) is reported as 1.25 fold enrichment (6-mer frequency, TF over GST control) and the binding signal (HSF1) is reported as 1.23 fold enrichment (6-mer frequency, TF over GST control). The binding signal (SPIC) was 1.27 fold enrichment (6-mer frequency, TF over GST control), the binding signal (ELF4) was 1.2 fold enrichment (6-mer frequency, TF over GST control) and the binding signal (ELK4) was 1.13 fold enrichment (6-mer frequency, TF over GST control). For the same sequence, the binding signal (ETV2) was 1.19 fold enrichment (6-mer frequency, TF over GST control), the binding signal (ELF3) was 1.4 fold enrichment (6-mer frequency, TF over GST control) and the binding signal (CRX) was 1.36 fold enrichment (6-mer frequency, TF over GST control). The binding signal (ETV1) was 1.12 fold enrichment (6-mer frequency, TF over GST control), the binding signal (ERF) was 1.17 fold enrichment (6-mer frequency, TF over GST control) and the binding signal (ETV3L) was 1.13 fold enrichment (6-mer frequency, TF over GST control). The binding signal (ETS2) was 1.18 fold enrichment (6-mer frequency, TF over GST control), the binding signal (SPDEF) was 1.22 fold enrichment (6-mer frequency, TF over GST control) and the binding signal (ETV7) was 1.31 fold enrichment (6-mer frequency, TF over GST control). For the same sequence, the binding signal (ELF5) was 1.1 fold enrichment (6-mer frequency, TF over GST control), the binding signal (ETV3) was 1.25 fold enrichment (6-mer frequency, TF over GST control) and the binding signal (ETV6) was 1.17 fold enrichment (6-mer frequency, TF over GST control).
